From the supplement of paper PMC6089552
Hit rate of the full screen: of about 3,200 compounds, about 300 (9.4%) showed activity. The list comes from a sample in which actives are over-represented; it also holds similar structures and randomly drawn compounds.

Test system: A673/TR/shEF
Assay: cell viability (LOESS-normalised, relative to median of negative controls) (log2 ratio); higher = more viable cells (less compound effect), active = hit call of the paper (over 3 MAD below the median)
Conditions: treatment time: 72 h
In short: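 For three days, A673/TR/shEF Ewing sarcoma cells in 384-well plates (1,500 per well) were treated with library compounds at two or more concentrations or with DMSO controls, after doxycycline had been added or withheld 24 h beforehand to induce EWS-FLI1 shRNA knockdown. Viability was read by CellTiter-Glo luminescence on an Envision reader. The data were LOESS-corrected per plate, divided by the median of negative controls and log2-transformed.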

[1] = 0.25 µM, library screen: screen1, EWS-FLI1 expression: high (no doxycycline)
[2] = 0.25 µM, library screen: screen1, EWS-FLI1 expression: low (doxycycline-induced shRNA knockdown)
[3] = 2.5 µM, library screen: screen1, EWS-FLI1 expression: high (no doxycycline)
[4] = 2.5 µM, library screen: screen1, EWS-FLI1 expression: low (doxycycline-induced shRNA knockdown)
[5] = 0.25 µM, library screen: screen2, EWS-FLI1 expression: high (no doxycycline)
[6] = 0.25 µM, library screen: screen2, EWS-FLI1 expression: low (doxycycline-induced shRNA knockdown)
[7] = 2.5 µM, library screen: screen2, EWS-FLI1 expression: high (no doxycycline)
[8] = 2.5 µM, library screen: screen2, EWS-FLI1 expression: low (doxycycline-induced shRNA knockdown)
[9] = 0.103 µM, library screen: screen3, EWS-FLI1 expression: high (no doxycycline)
[10] = 0.103 µM, library screen: screen3, EWS-FLI1 expression: low (doxycycline-induced shRNA knockdown)
[11] = 0.308 µM, library screen: screen3, EWS-FLI1 expression: high (no doxycycline)
[12] = 0.308 µM, library screen: screen3, EWS-FLI1 expression: low (doxycycline-induced shRNA knockdown)
[13] = 0.926 µM, library screen: screen3, EWS-FLI1 expression: high (no doxycycline)
[14] = 0.926 µM, library screen: screen3, EWS-FLI1 expression: low (doxycycline-induced shRNA knockdown)
[15] = 2.8 µM, library screen: screen3, EWS-FLI1 expression: high (no doxycycline)
[16] = 2.8 µM, library screen: screen3, EWS-FLI1 expression: low (doxycycline-induced shRNA knockdown)
[17] = 8.3 µM, library screen: screen3, EWS-FLI1 expression: high (no doxycycline)
[18] = 8.3 µM, library screen: screen3, EWS-FLI1 expression: low (doxycycline-induced shRNA knockdown)
[19] = 25 µM, library screen: screen3, EWS-FLI1 expression: high (no doxycycline)
[20] = 25 µM, library screen: screen3, EWS-FLI1 expression: low (doxycycline-induced shRNA knockdown)

Measured: cell viability (log2)

CC(=O)Oc1ccc2c(c1)CCC1C2CCC2(C)C(=O)CCC12 (configuration not stated)
inactive: [1] 0.0434 | [2] -0.0193 | [3] 0.146 | [4] 0.0428

N.N.N.N.N.O.[Ru+2]
inactive: [5] 0.216 | [6] 0.0909 | [7] 0.256 | [8] 0.0639

CCC/C=C/C=C/C1CC(O)C(O)C(=O)C1C=O (configuration not stated)
inactive: [1] -0.0508 | [2] 0.0579 | [3] 0.0447 | [4] 0.105

C=C1CC[C@@H]2[C@H](CC2(C)C)C(=O)CC[C@@H]1O
inactive: [1] 0.0475 | [2] 0.00133 | [3] 0.0814 | [4] 0.0623

C=C1C(C)(C)[C@@]2(Cl)C(Cl)[C@]1(Cl)C(Cl)(Cl)C2(Cl)Cl (some centres not stated)
inactive: [1] 0.0218 | [2] 0.106 | [3] 0.0433 | [4] 0.0358

COc1ccccc1CN1CCN(Cc2ccc(OC)c(OC)c2OC)CC1
inactive: [1] 0.0684 | [2] 0.104 | [3] 0.0567 | [4] 0.0723

CC[C@H]1OC(=O)[C@H](C)[C@@H](O[C@H]2C[C@@](C)(OC)[C@@H](O)[C@H](C)O2)[C@H](C)[C@@H](O[C@@H]2O[C@H](C)C[C@H](N(C)C)[C@H]2O)[C@](C)(O)C[C@@H](C)/C(=N/OCOCCOC)[C@H](C)[C@@H](O)[C@]1(C)O
inactive: [1] 0.13 | [2] 0.107 | [3] 0.122 | [4] 0.103

C/C=C/CC(C)C(O)C1C(=O)NC(CC)C(=O)N(C)CC(=O)N(C)C(CC(C)C)C(=O)NC(C(C)C)C(=O)N(C)C(CC(C)C)C(=O)NC(C)C(=O)NC(C)C(=O)N(C)C(CC(C)C)C(=O)N(C)C(CC(C)C)C(=O)N(C)C(C(C)C)C(=O)N1C (configuration not stated)
inactive: [1] 0.0736 | [2] 0.0415 | [5] 0.25 | [6] 0.127 | [3] 0.0328 | [4] 0.00672 | [7] 0.11 | [8] 0.104

CC(C)(O)[C@@H]1CC[C@](C)([C@H]2[C@@H](O)C[C@@]3(C)[C@@H]4C[C@H](O[C@@H]5O[C@H](CO)[C@@H](O)[C@H](O)[C@H]5O)[C@H]5C(C)(C)[C@@H](O[C@@H]6OC[C@@H](O)[C@H](O)[C@H]6O)CC[C@@]56C[C@@]46CC[C@]23C)O1
inactive: [9] 0.0688 | [10] 0.0886 | [11] 0.0588 | [12] 0.038 | [13] 0.056 | [14] 0.105 | [15] 0.044 | [16] -0.00938 | [17] 0.0806 | [18] 0.0911 | [19] 0.0188 | [20] 0.0301

CC(=O)O[C@H]1CC[C@@]2(C)[C@@H](CC[C@@H]3[C@@H]2CC[C@]2(C)[C@@H]4[C@H](C[C@@H]32)O[C@]2(CC[C@@H](C)CO2)[C@H]4C)C1
inactive: [1] 0.0876 | [2] 0.0708 | [3] 0.176 | [4] 0.151

CC1=C(Cl)C(O)=CC(=O)C12Oc1cc(O)c(Cl)c(C)c1C2=O (configuration not stated)
inactive: [1] 0.0863 | [2] 0.0945 | [3] 0.127 | [4] 0.13

CSCC[C@H](NC=O)C(=O)N[C@@H](Cc1ccccc1)C(=O)O
inactive: [1] 0.0894 | [2] 0.169 | [3] 0.0791 | [4] 0.113

C/C=C(/C)C(=O)O[C@@H]1c2c(ccc3ccc(=O)oc23)OC(C)(C)[C@@H]1OC(C)=O
inactive: [1] -0.0115 | [2] 0.00938 | [3] 0.181 | [4] 0.0803

C[C@@H]1O[C@@H](O[C@H]2[C@H](O[C@H]3CC[C@@]4(C)[C@@H](CC[C@]5(C)[C@@H]4CC=C4[C@@H]6CC(C)(C)CC[C@]6(C(=O)O)CC[C@]45C)[C@]3(C)CO)OC[C@H](O)[C@@H]2O)[C@H](O)[C@H](O)[C@H]1O
inactive: [1] 0.0421 | [2] 0.11 | [3] 0.089 | [4] 0.0617

CC(=O)N1CCN(c2nc(-c3ccccc3)c3cc(Br)ccc3n2)CC1
inactive: [1] 0.0769 | [2] 0.0692 | [3] 0.115 | [4] 0.105

COc1ccccc1/C=C/c1nc(O)c([N+](=O)[O-])c(=O)[nH]1
inactive: [1] 0.123 | [2] 0.138 | [3] 0.0902 | [4] 0.00102

CCOC(=O)c1c[nH]c2ccc(OC)cc2c1=O
inactive: [1] 0.15 | [2] 0.1 | [3] 0.112 | [4] 0.121

CC(C)[C@@H](C)/C=C/[C@@H](C)[C@H]1CC[C@H]2C3=CC=C4C[C@@H](O)CC[C@]4(C)[C@H]3CC[C@]12C
inactive: [1] 0.0837 | [2] 0.11 | [3] 0.0787 | [4] 0.0538

COc1cc2c(Oc3ccc4[nH]c(C)cc4c3F)ncnc2cc1OCCCN1CCCC1
inactive: [9] 0.0825 | [10] 0.0561 | [11] 0.034 | [12] 0.013 | [13] 0.0586 | [14] 0.0142 | [15] 0.0459 | [16] 0.0297 | [17] -0.077 | [18] 0.092 | [19] 0.0238 | [20] 0.0041

COc1cc(Nc2c(C#N)cnc3cc(OCCCN4CCN(C)CC4)c(OC)cc23)c(Cl)cc1Cl
inactive: [9] 0.00802 | [10] 0.123 | [11] 0.0466 | [12] 0.063 | [13] 0.0151 | [14] 0.16 | [15] -0.0156 | [16] 0.139 | [17] -0.148 | [18] -0.136
active: [19] -1.59 | [20] -0.647

COc1cc(C(=O)OCCCN2CCCN(CCCOC(=O)c3cc(OC)c(OC)c(OC)c3)CC2)cc(OC)c1OC
inactive: [5] 0.105 | [6] 0.0948 | [7] 0.199 | [8] 0.123

O=C(O)CSc1nnc(-c2ccc(Cl)cc2Cl)n1-c1ccccc1
inactive: [1] 0.109 | [2] 0.165 | [3] 0.15 | [4] 0.122

COc1c(C(=O)O)ccc2c1CCC(C)(C)O2
inactive: [1] 0.0873 | [2] 0.0519 | [3] 0.206 | [4] -0.0164

CCOc1ccc(C(=O)Nc2cccc(OC)c2)cc1Cl
inactive: [1] 0.0358 | [2] 0.0408 | [3] 0.151 | [4] 0.0428

CCOc1cc2ncc(C#N)c(Nc3ccc(OCc4ccccn4)c(Cl)c3)c2cc1NC(=O)/C=C/CN(C)C
inactive: [9] 0.0468 | [10] 0.0085 | [11] -0.038 | [12] -0.0155 | [13] -0.0139 | [14] -0.00326 | [15] -0.0436 | [16] -0.282 | [19] -0.035 | [20] -0.415
active: [17] -0.204 | [18] -0.529

CCOc1ccc(C(=O)Nc2ccc(NC(=O)CC)cc2)cc1Cl
inactive: [1] 0.102 | [2] 0.0179 | [3] 0.0812 | [4] -0.0835

CCOc1cc2ncc(C#N)c(Nc3ccc(F)c(Cl)c3)c2cc1NC(=O)/C=C/CN(C)C
inactive: [9] 0.06 | [10] 0.0264 | [11] 0.0695 | [12] 0.0377 | [13] 0.0744 | [14] -0.098 | [17] -0.14 | [18] -0.477
active: [15] -0.201 | [16] -0.422 | [19] -1.43 | [20] -0.678

COc1cccc(-n2c(C)c(C(C)=O)c(C(C)=O)c2C)c1
inactive: [1] -0.0313 | [2] 0.00668 | [3] 0.0772 | [4] -0.0891

COc1cc(C(=O)NC2CCCCC2)c([N+](=O)[O-])cc1OC
inactive: [1] 0.122 | [2] 0.0996 | [3] 0.157 | [4] 0.0416

CC(=O)O[C@]1(C(=O)CO)[C@H](C)C[C@H]2[C@@H]3CCC4=CC(=O)C=C[C@]4(C)[C@@]3(F)[C@@H](O)C[C@@]21C
inactive: [1] 0.0305 | [2] -0.118 | [3] 0.0736 | [4] -0.0945

COc1ccc(/C=C(/NC(=O)c2ccccc2)C(=O)N2CCCCCC2)cc1OC
inactive: [1] 0.12 | [2] 0.0586 | [3] 0.088 | [4] 0.085

CC(C(=O)O)[C@H]1CCC2C3CC=C4C[C@@H](O)CC[C@]4(C)C3CC[C@@]21C (some centres not stated)
inactive: [1] 0.0415 | [2] 0.0559 | [3] 0.0699 | [4] -0.0298

CC1(C)CC(=O)C2=C(C1)Nc1ccccc1N(C(=O)Cc1ccc(Cl)cc1)C2c1cccnc1 (configuration not stated)
inactive: [1] 0.0404 | [2] 0.0353 | [3] 0.127 | [4] 0.0963

CC1=C(C(=O)Nc2ccccc2Cl)C(c2ccc(F)cc2)NC(=O)N1 (configuration not stated)
inactive: [1] 0.153 | [2] 0.0871 | [3] 0.0947 | [4] -0.018

CC1(C)CC2C1CCC1(CBr)CCC3C(CC(=O)O)C(=O)OC32C1 (configuration not stated)
inactive: [1] 0.146 | [2] 0.038 | [3] 0.195 | [4] 0.152

CCN(CC)CCNC(=O)c1c(C)[nH]c(/C=C2\C(=O)Nc3ccc(F)cc32)c1C
inactive: [9] 0.0562 | [10] 0.0683 | [11] 0.0856 | [12] 0.0784 | [13] -0.0103 | [14] 0.0749 | [15] -0.00223 | [16] 0.0762 | [17] -0.0922 | [18] 0.071
active: [19] -0.697 | [20] -0.541

CCN(CC)CCNC(=O)c1ccc(N)cc1
inactive: [1] 0.0893 | [2] 0.128 | [5] 0.138 | [6] 0.0499 | [3] 0.121 | [4] 0.267 | [7] 0.308 | [8] 0.0657

CCN(CC)CCNC(=O)c1cc(S(C)(=O)=O)ccc1OC
inactive: [1] 0.0293 | [2] 0.172 | [5] 0.198 | [6] 0.0568 | [3] 0.105 | [4] 0.182 | [7] 0.192 | [8] 0.0888
